Shown are actives, neighbours in structure and some others; about 5% of the full set was active somewhere.
SENP8 block-1 – inhibitors of human SENP8 protease; purified SENP8, Z-RLRGG-aminoluciferin cleavage, luminescence; inhibition, % at 10 µM; hit rate 1.2% among 330,000; AID 2540; in the data active means inhibition above about 50%
Target sequence (Q96LD8 whole entry, looked up): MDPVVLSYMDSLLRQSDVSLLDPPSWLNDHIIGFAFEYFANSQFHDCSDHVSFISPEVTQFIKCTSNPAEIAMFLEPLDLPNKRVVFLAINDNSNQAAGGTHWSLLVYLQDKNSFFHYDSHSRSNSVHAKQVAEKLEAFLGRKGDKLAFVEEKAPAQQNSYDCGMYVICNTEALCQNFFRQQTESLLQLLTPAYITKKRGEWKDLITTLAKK
SENP7 block – blocks the human protease SENP7; Q9BQF6; recombinant SENP7, Z-RLRGG-aminoluciferin luminescence, 40 min; AID 434973; hit rate 1.5% among 330,000; inhibition, % at 5 µM;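 active means inhibition above about 50% at the single test dose, limit read from the data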
SENP8 block-2 – SENP8 (human) protease inhibition. Q96LD8. hit rate 0.64% among 360,000. AID 602440. recombinant SENP8, Nedd8 substrate fluorescence. inhibition, % at 20 µM; in the data active means inhibition mostly above about 40%, no sharp cut-off; inactive means mostly below about 27%
AHR activator – activators of human aryl hydrocarbon receptor | P35869 | AHR-responsive luciferase reporter cells, luminescence | activation, % at 5 µM | hit rate 2.5% among 320,000; in the data active means activation above about 47%
EBI2 antag – antagonists of human EBI2 receptor | EBI2 beta-arrestin recruitment, luminescence, 7a,25-OHC stimulated | inhibition, % at 5 µM | hit rate 0.81% among 360,000 | AID 651636; in the data active means inhibition above about 38%;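 further: enzyme fragment complementation signal reports receptor beta-arrestin coupling in cells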
Target sequence (P32249 whole entry, looked up, the tested form may be a part): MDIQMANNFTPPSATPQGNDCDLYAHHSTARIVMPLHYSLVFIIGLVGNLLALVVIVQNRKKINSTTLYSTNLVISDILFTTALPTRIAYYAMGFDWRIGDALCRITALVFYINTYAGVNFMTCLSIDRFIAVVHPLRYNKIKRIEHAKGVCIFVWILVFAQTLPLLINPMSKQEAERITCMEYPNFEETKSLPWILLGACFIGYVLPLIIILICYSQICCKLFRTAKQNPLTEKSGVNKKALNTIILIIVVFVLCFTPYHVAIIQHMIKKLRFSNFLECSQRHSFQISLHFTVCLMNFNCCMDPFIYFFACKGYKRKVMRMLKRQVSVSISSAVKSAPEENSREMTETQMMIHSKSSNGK
SENP6 block – inhibitors of human SENP6 protease | Q9GZR1 | Recombinant SENP6 catalytic domain, aminoluciferin luminescence | inhibition, % at 10 µM | hit rate 1.8% among 330,000 | AID 2599;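 active means inhibition above about 50% at the single tested dose, limit read from the data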
AHR act cf – human AHR activation, confirmation; shares compounds with AHR activator; activation, % at 9 µM; human cells, AHR-responsive luciferase reporter, luminescence; hit rate 87% among 2,300; AID 2845; in the data active means activation above about 49%;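 further: HepG2 hepatoma cells carrying a DRE-driven firefly luciferase reporter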
PXR counter – activates human PXR in AHR activator counter-screen; AID 434939; shares compounds with AHR activator; hit rate 88% among 2,300; activation, % at 11.6 µM; cell-based PXR reporter, luciferase luminescence; in the data active means activation above about 11%;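 further: human hepatoma DPX-2 cells expressing full-length human PXR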
Hits are given with their value; n = inactive; x = no result given.

SMILES	SENP8 block-1	SENP7 block	SENP8 block-2	AHR activator	EBI2 antag	SENP6 block	AHR act cf	PXR counter
COc1cccc(Nc2ccc(-n3ccnc3)nn2)c1	n	n	n	81	n	n	79	16
Cc1ccc(-c2csc(-c3ccncc3)n2)cc1	n	n	n	80	n	n	96	n
O=C(COc1ccc(Br)cc1CO)Nc1ccc(S(=O)(=O)N2CCCC2)cc1	n	n	n	x	n	n	x	x
Cn1/c(=N/N=C/c2ccccn2)sc2ccccc21	n	n	n	x	n	n	x	x
COc1ccc(CCNC(=O)N[C@@H](Cc2ccccc2)C(=O)O)cc1	n	n	n	n	n	n	x	x
O=C(COC(=O)c1cc2ccccc2oc1=O)Nc1ccc(F)cc1F	n	n	n	n	n	n	x	x
CCC(C)C(=O)Nc1nc(C)c(-c2csc(Nc3cc(OC)ccc3OC)n2)s1 (stereo unspecified)	n	n	n	83	n	n	61	53
CN(C)c1ccc(Nc2ncnc3ccc(Br)cc23)cc1	n	n	n	92	n	n	n	n
O=C1CN(C(=O)COC(=O)c2ccc(Cl)c(S(=O)(=O)N3CCCCC3)c2)c2ccccc2N1	n	n	n	n	n	n	x	x
COc1ccc(NC(=S)NC(NC(=O)c2cccc3ccccc23)C(Cl)(Cl)Cl)c([N+](=O)[O-])c1 (stereo unspecified)	n	n	n	n	n	n	x	x
Clc1ccc(/C=N/NC2=Nc3cccc4cccc2c34)cc1	n	n	n	n	n	n	x	x
COc1ccc(OC)c(C(C(=O)NC2CCCCC2)N(C(=O)c2ccccn2)c2cccnc2)c1 (stereo unspecified)	n	n	n	n	n	n	x	x
Cn1c(SCC(=O)N/N=C/C=C\c2ccccc2[N+](=O)[O-])nc2ccccc21	n	n	n	108	n	n	55	81
COc1ccc2nc(NNC(=O)C3COc4ccccc4O3)sc2c1 (stereo unspecified)	n	n	n	117	n	n	76	30
COc1ccc(/C=C/c2nc(-c3ccccc3O)n[nH]2)cc1	93	95	n	94	n	96	n	n
Oc1ccc2ccc3[nH]cnc3c2c1	n	n	n	80.2	n	n	n	21.8
[O-]/[N+](=C\c1ccncc1)c1ccc(Br)cc1	n	n	n	123	n	n	130	16
CC(=O)c1c(C)nc(-c2ccc(Cl)cc2)nc1N=CN(C)C	n	n	n	90	n	n	98	35
COc1ccc(-c2nc3ccccc3c(=O)n2O)cc1	n	n	n	n	n	n	x	x
Nc1nc(COc2ccc3ccccc3c2)cs1	n	n	n	n	n	n	x	x
Nc1ccc(-c2cc3ccccc3oc2=O)cc1	n	n	n	n	n	n	x	x
CC(C)(C)c1ccc(OC(=O)c2ccc(-n3cncn3)nc2)cc1	n	n	x	n	x	n	x	x
COc1ccc(NC(=O)c2nc[nH]c2C(=O)NCCCCCNC(=O)OC(C)(C)C)cc1	n	n	x	133	x	n	141	30
Oc1ccc(NCc2cccc(OCc3ccc(F)cc3)c2)cc1	n	n	n	n	n	n	x	x
Cc1cc(C)cc(N(CCC#N)C(=O)CSc2n[nH]c(N)n2)c1	n	n	n	n	n	n	x	x
SMILES	SENP8 block-1	SENP7 block	SENP8 block-2	AHR activator	EBI2 antag	SENP6 block	AHR act cf	PXR counter
O=C(Nc1ccccc1C(=O)N/N=C/c1ccco1)c1ccccc1	n	n	n	126.7	n	n	151.4	17.7
S=c1[nH]c2cc(-c3ccccc3)ccc2o1	n	n	n	n	n	n	x	x
CCC(C)[C@H](NC(=O)C1CCN(C(=O)[C@H](Cc2ccccc2)NS(=O)(=O)c2ccc(C)cc2)CC1)C(=O)O (stereo partly specified)	n	n	n	n	n	n	x	x
O=C(CSc1nc(Nc2ccccc2)nc(N2CCOCC2)n1)Nc1ccccc1Cl	n	n	n	n	n	n	x	x
CSc1nc(C(=O)N2CCCC(Nc3ccc(C)c(C)c3)C2)cs1 (stereo unspecified)	n	n	n	108	n	n	75	119
O=C(Nc1nc2c(Br)cccc2s1)C1CC1	n	n	n	132	n	n	97	18
Cc1ccccc1NS(=O)(=O)c1cc(C(=O)Nc2cccnc2)ccc1C	n	n	n	83.1	n	n	69.6	103.7
COc1ccc(CNC(=O)CN2C(=O)NC3(CCCc4sccc43)C2=O)cc1OC (stereo unspecified)	n	n	n	n	n	n	x	x
CCOc1ccc(NC(=O)c2csc3c2CCCC3)cc1	n	n	n	146	n	n	110	45
OCc1ccccc1-c1cccc2nccn12	x	x	n	x	n	x	x	x
O=C(Oc1ccc2ccc(=O)oc2c1)c1ccco1	n	n	n	n	n	n	x	x
COc1ccc(CCNc2ccc(C(=O)O)cc2[N+](=O)[O-])cc1OC	n	n	n	n	n	n	x	x
CCn1cnc2cc(NCc3ccc(Br)cc3)ccc21	n	n	x	107	x	n	113	46
Oc1oc(-c2ccccc2)nc1/C=N/c1nccs1	n	n	n	100	n	n	78	x
CCOC(=O)/C(C#N)=N/Nc1ccc(S(=O)(=O)N2CCc3ccccc32)cc1	n	n	n	n	n	n	x	x
CC1CN(S(=O)(=O)c2cccc(C(=O)OCC(=O)N3CCCCCC3)c2)CC(C)O1 (stereo unspecified)	n	n	n	n	n	n	x	x
COc1cccc(/C(C)=N/Nc2ccc(S(=O)(=O)N3CCCCC3)cn2)c1	n	n	n	n	n	n	x	x
O=c1c2ccccc2c(/C=N/c2n[nH]c(CCCO)n2)c(O)n1-c1ccccc1Cl	n	n	n	n	n	n	x	x
O=C1Nc2ccccc2C1c1ncc(C(F)(F)F)cc1Cl (stereo unspecified)	n	n	n	90	n	n	n	21
Cc1[nH][nH]c(=O)c1C(c1ccc(-c2ccc(C(=O)O)cc2)o1)c1c(C)[nH][nH]c1=O	x	x	n	x	n	x	x	x
C/C(=N\NC(=O)c1c[nH]c2ccccc12)c1ccco1	n	n	n	92.0	n	n	159.5	24.4
O=C(CCl)Nc1cccc(-c2cnc3ccccc3n2)c1	n	n	n	118	n	n	n	n
N#Cc1cccc2c1-c1ccccc1/C2=N/NC(N)=S	n	n	n	139	n	n	117	44
O=C(/C=C/c1ccc(Cl)c([N+](=O)[O-])c1)Nc1ccc(N2CCCC2)cc1	n	n	n	84	n	n	95	18
Cc1cccn2c(=O)c(C=O)c(N3CCN(c4ccccc4)CC3)nc12	n	n	n	95	n	n	81	65
COc1ncccc1-c1nnn(-c2ccc(Cl)c(Cl)c2)n1	n	n	n	n	n	n	x	x
C=C(C)C(=O)Nc1nnc(-c2cccs2)s1	n	n	n	n	n	n	x	x
CCOc1ccccc1NC(=O)CCSc1nc2n[nH]c(C)c2c(=N)n1-c1ccccc1Cl	n	n	n	n	n	n	x	x
